Results on 60 compounds are retold here after PubChem BioAssay (NCATS).

Results filed as inconclusive are left out. The source made the active and inactive calls. Unless noted, the call rests on the fitted dose curve.

Experiment [1] in a line: qHTS for Inhibitors of the Functional Ribonucleoprotein Complex (vRNP) of Lymphocytic Choriomeningitis Arenaviruses (LCMV): Viability assay - alamar blue signal for LCMV Primary Screen (AID 1347085; calls by dose curve; tested in HEK293 reporter line; further: nearly all actives have a fitted effect of over 80% in size).
Experiment [2] deals with Nucleoprotein (Lymphocytic choriomeningitis virus (strain Armstrong)) (UniProt P09992). The experiment can be described thus: qHTS for Inhibitors of the Functional Ribonucleoprotein Complex (vRNP) of Lymphocytic Choriomeningitis Arenaviruses (LCMV): LCMV Primary Screen - GLuc reporter signal (AID 1347086). Further: nearly all actives have a fitted effect of over 70% in size.
Sequence of Nucleoprotein (Lymphocytic choriomeningitis virus (strain Armstrong)) (P09992 whole entry, looked up): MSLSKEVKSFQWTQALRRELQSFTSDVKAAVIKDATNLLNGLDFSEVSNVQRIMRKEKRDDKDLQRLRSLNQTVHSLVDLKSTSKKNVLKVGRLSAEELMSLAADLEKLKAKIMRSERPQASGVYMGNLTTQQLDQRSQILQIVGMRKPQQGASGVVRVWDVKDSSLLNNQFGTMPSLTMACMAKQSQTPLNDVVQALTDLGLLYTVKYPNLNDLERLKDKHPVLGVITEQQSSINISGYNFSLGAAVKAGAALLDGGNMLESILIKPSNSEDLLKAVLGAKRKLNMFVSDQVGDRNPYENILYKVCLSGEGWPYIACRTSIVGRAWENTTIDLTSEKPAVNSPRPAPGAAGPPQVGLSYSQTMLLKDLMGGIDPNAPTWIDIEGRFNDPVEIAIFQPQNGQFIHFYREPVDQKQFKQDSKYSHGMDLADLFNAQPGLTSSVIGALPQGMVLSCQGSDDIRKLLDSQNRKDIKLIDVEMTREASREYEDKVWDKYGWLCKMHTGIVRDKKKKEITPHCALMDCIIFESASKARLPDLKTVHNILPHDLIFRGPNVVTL
Potency means the concentration at half of the fitted maximal effect.

As to `CC1=C(/C=C/C(C)=C/C=C/C(C)=C/C(=O)O)C(C)(C)CCC1`, the Potency entry in experiment [1] and in experiment [2] was “inactive” each time.

As to `CCOc1cc(NC(C)=O)ccc1C(=O)OC`, the Potency entry in experiment [1] and in experiment [2] was “inactive” each time.

Consider `CC(C)CC(=O)Nc1n[nH]c2c1CN(C(=O)C1CCN(C)CC1)C2(C)C`, for which the Potency result in experiment [1] and in experiment [2] was “inactive” each time.

For the compound `O=C(c1cc(Cc2n[nH]c(=O)c3ccccc23)ccc1F)N1CCN(C(=O)C2CC2)CC1`, the Potency result in experiment [1] and in experiment [2] was “inactive” each time.

In the case of `CCCCCCCC(=O)OCC(O)CO` (stereo not given), the Potency entry in experiment [1] and in experiment [2] was “inactive” throughout.

As to `COC(=O)c1ccc2c(C(=Nc3ccc(N(C)C(=O)CN4CCN(C)CC4)cc3)c3ccccc3)c(O)[nH]c2c1`, the Potency in experiment [1] is 27.3 µM (active). The Potency entry in experiment [2] was “inactive”.

As to `O=C(Nc1cccc(C2=NCCN2)c1)Nc1cccc(C2=NCCN2)c1`, the Potency entry in experiment [1] and in experiment [2] was “inactive” in each case.

As to `C[C@H](CN1CCCC1)C(=O)c1ccc(C(F)(F)F)cc1`, the Potency entry in experiment [1] and in experiment [2] was “inactive” each time.

With `CC1(C)OC2=C(C(=O)c3ccccc3C2=O)[C@H](NCc2ccccc2)[C@H]1O`, the Potency in experiment [1] was 2.17 µM (active); in experiment [2] it was 863 nM (active).

As for `Cc1cn(-c2cc(NC(=O)c3ccc(C)c(Nc4nccc(-c5cccnc5)n4)c3)cc(C(F)(F)F)c2)cn1`, the Potency result in experiment [1] and in experiment [2] was “inactive” throughout.

Regarding `CC(C)CCCC(C)CCCC(C)CCCCC(C)CCCC(C)CCCC(C)C` (stereo not given), the Potency result in experiment [1] and in experiment [2] was “inactive” each time.

Take `CC(C)(c1ccc(O)cc1)c1ccc(O)cc1`: the Potency result in experiment [1] and in experiment [2] was “inactive” each time.

Take `Cc1cc(Nc2nc(N[C@@H](C)c3ncc(F)cn3)ncc2Cl)n[nH]1`: the Potency entry in experiment [1] and in experiment [2] was “inactive” throughout.

On to `NC(CCP(=O)(O)O)C(=O)O` (stereo not given), for which the Potency result in experiment [1] and in experiment [2] was “inactive” each time.

In the case of `OCCCc1ccccc1`, the Potency entry in experiment [1] and in experiment [2] was “inactive” throughout.

Take `CC[C@@H](C)[C@H](NC(=O)[C@H](CC1CCCCC1)NC(=O)c1ccno1)C(=O)N1CCC2(CCc3ccccc32)CC1`: the Potency result in experiment [1] and in experiment [2] was “inactive” throughout.

As to `NC(=O)CN1CC(O)CC1=O` (stereo not given), the Potency result in experiment [1] and in experiment [2] was “inactive” in each case.

In the case of `Cc1cccc(C)c1NC(=O)c1ccccc1C(=O)O`, the Potency result in experiment [1] and in experiment [2] was “inactive” each time.

For `O=C(Nc1cccc(Cl)c1)Nc1ncc(CCNc2ncnc3ccsc23)s1`, the Potency result in experiment [1] and in experiment [2] was “inactive” each time.

Take `O=S(c1cc(Cl)cc(Cl)c1O)c1cc(Cl)cc(Cl)c1O`: the Potency entry in experiment [1] and in experiment [2] was “inactive” throughout.

`CN1CC[C@@H](c2c(O)cc(O)c3c(=O)cc(-c4ccccc4Cl)oc23)[C@@H](O)C1`: the Potency in experiment [1] was 0.217 µM (active); in experiment [2], 344 nM (active).

Consider `COc1cc(N2CCC(N3CCN(C)CC3)CC2)ccc1Nc1ncc(Cl)c(Nc2ccccc2S(=O)(=O)C(C)C)n1`, for which the Potency entry in experiment [1] and in experiment [2] was “inactive” each time.

In the case of `COc1cc2c(Oc3ccc(-c4cnc(Nc5ccc(F)cc5)n(C)c4=O)cc3F)ccnc2cc1OCCCN1CCOCC1`, the Potency in experiment [1] was 21.7 µM (active); in experiment [2] it was 24300 nM (active).

Regarding `CCN1CCN(Cc2ccc(-c3cc4c(N[C@H](C)c5ccccc5)ncnc4[nH]3)cc2)CC1`, the Potency entry in experiment [1] and in experiment [2] was “inactive” throughout.

In the case of `COc1ccc2c(c1)CC[C@H]1[C@@H]2CC[C@]2(C)[C@@H](NCCCCCCN3C(=O)C=CC3=O)CC[C@H]12`, the Potency entry in experiment [1] and in experiment [2] was “inactive” in each case.

Regarding `Clc1cnc(Oc2ccc(Oc3ncc(Cl)cc3Cl)cc2)c(Cl)c1`, the Potency entry in experiment [1] and in experiment [2] was “inactive” each time.

As for `O=C(Cc1ccc(Cl)c(Cl)c1)N1CCCCC1CN1CCCC1` (stereo not given), the Potency result in experiment [1] and in experiment [2] was “inactive” in each case.

Turning to `O=C(C=Cc1ccc(/C=C/C(=O)Nc2ccc(C3=NCCN3)cc2)cc1)Nc1ccc(C2=NCCN2)cc1`, the Potency entry in experiment [1] and in experiment [2] was “inactive” in each case.

For the compound `CC(=O)N[C@@H](Cc1ccc(O)cc1)C(=O)O`, the Potency result in experiment [1] and in experiment [2] was “inactive” in each case.

Turning to `O=C(C=Cc1cccc(S(=O)(=O)Nc2ccccc2)c1)NO`, the Potency in experiment [1] was 39.5 µM (active). For the same compound, the Potency entry in experiment [2] was “inactive”.

As to `CCCCC/C(C=O)=C\c1ccccc1`, the Potency result in experiment [1] and in experiment [2] was “inactive” throughout.

Turning to `S=c1[nH]c2ccccc2s1`, the Potency result in experiment [1] and in experiment [2] was “inactive” each time.

On to `CCOC(CN1C(=O)[C@](CC(=O)Nc2ccc(C)cc2)(NC(=O)Nc2ccc(C)cc2)c2ccccc21)OCC`, for which the Potency entry in experiment [1] and in experiment [2] was “inactive” in each case.

As for `CN1C(=O)c2ccccc2C1=O`, the Potency result in experiment [1] and in experiment [2] was “inactive” in each case.

Consider `COc1cc2ncnc(Nc3ccc(F)c(Cl)c3)c2cc1NC(=O)C=CCN1CCCCC1`, for which the Potency result in experiment [1] and in experiment [2] was “inactive” in each case.

`COc1c(C)cnc(Cn2cnc3c(Cl)nc(N)nc32)c1C`: the Potency in experiment [1] was 0.685 µM (active); in experiment [2], 344 nM (active).

As to `COc1ccc2c3n(c(=NC(=O)c4cccnc4)nc2c1OC)CCN3`, the Potency in experiment [1] is 0.968 µM (active); in experiment [2], 769 nM (active).

For `CCOc1ccc(Cc2cc([C@@H]3O[C@H](CO)[C@@H](O)[C@H](O)[C@@H]3O)ccc2Cl)cc1`, the Potency entry in experiment [1] and in experiment [2] was “inactive” in each case.

As to `COc1ccc(CC2SC(=O)NC2=O)cc1C(=O)NCc1ccc(C(F)(F)F)cc1` (stereo not given), the Potency in experiment [1] was 38.5 µM (active). Moreover, in experiment [2], the Potency entry was “inactive”.

Consider `Cc1nn(Cc2ccccc2Cl)c(C)c1CN(C)CC(O)COc1ccc(Cl)cc1` (stereo not given), for which the Potency entry in experiment [1] and in experiment [2] was “inactive” in each case.

In the case of `CC1=C(C/C=C(\C)CCC[C@H](C)CCC[C@H](C)CCCC(C)C)C(=O)c2ccccc2C1=O`, the Potency result in experiment [1] and in experiment [2] was “inactive” throughout.

Take `c1ccc2[nH]ccc2c1`: the Potency entry in experiment [1] and in experiment [2] was “inactive” throughout.

As for `C#CC(C)(CC)OC(=O)c1ccccc1C(=O)O` (stereo not given), the Potency entry in experiment [1] and in experiment [2] was “inactive” throughout.

With `Cc1cccc(Nc2nc(N[C@@H]3CCCC[C@H]3N)ncc2C(N)=O)c1`, the Potency entry in experiment [1] and in experiment [2] was “inactive” each time.

Take `Nc1ccccc1N`: the Potency result in experiment [1] and in experiment [2] was “inactive” in each case.

With `OCCn1cc(-c2cnc3nnn(Cc4ccc5ncccc5c4)c3n2)cn1`, the Potency result in experiment [1] and in experiment [2] was “inactive” in each case.

In the case of `CCN(c1ccccc1)c1cc(NC)[n+](C)c(C)n1`, the Potency entry in experiment [1] and in experiment [2] was “inactive” each time.

On to `C[N+]1(C)C2CCC1CC(OC(=O)C(CO)c1ccccc1)C2` (stereo not given), for which the Potency entry in experiment [1] and in experiment [2] was “inactive” each time.

As for `NC1CCc2cc(O)c(O)cc2C1` (stereo not given), the Potency result in experiment [1] and in experiment [2] was “inactive” in each case.

Take `CCCCC(CC)COC(=O)/C=C/c1ccc(OC)cc1` (stereo not given): the Potency entry in experiment [1] and in experiment [2] was “inactive” in each case.

`NCCS`: the Potency result in experiment [1] and in experiment [2] was “inactive” throughout.

As to `Cn1cc(-c2ccc3nnc(C(F)(F)c4ccc5ncccc5c4)n3n2)cn1`, the Potency result in experiment [1] and in experiment [2] was “inactive” each time.

In the case of `COc1c(N2CCNC(C)C2)c(F)cc2c(=O)c(C(=O)O)cn(C3CC3)c12` (stereo not given), the Potency result in experiment [1] and in experiment [2] was “inactive” each time.

For `CNCc1ccc(-c2[nH]c3cc(F)cc4c3c2CCNC4=O)cc1`, the Potency entry in experiment [1] and in experiment [2] was “inactive” in each case.

On to `O=c1cc(N2CCOCC2)oc2c(-c3cccc4c3sc3ccccc34)cccc12`, for which the Potency entry in experiment [1] and in experiment [2] was “inactive” in each case.

For `NCc1cc(=O)[nH]o1`, the Potency result in experiment [1] and in experiment [2] was “inactive” throughout.

For the compound `Cc1cc2c(cc1C1(c3ccc(C(=O)O)cn3)CC1)C(C)(C)CCC2(C)C`, the Potency result in experiment [1] and in experiment [2] was “inactive” each time.

With `Oc1cccc(-c2nc(N3CCOCC3)c3oc4ncccc4c3n2)c1`, the Potency in experiment [1] was 1.4 µM (active); in experiment [2], 1400 nM (active).

Consider `C[C@@H](N)Cc1cnc[nH]1`, for which the Potency result in experiment [1] and in experiment [2] was “inactive” in each case.

In the case of `CC(C)c1ccccc1Cc1cc(C(=O)Nc2ccc(S(=O)(=O)c3ccccc3C(C)(C)C)cc2)c(O)c(O)c1O`, the Potency was 24.3 µM (active) in experiment [1] and 24300 nM (active) in experiment [2].
